HT1080 IDH1KD tx: HT-1080 IDH1 knockdown cell toxicity (counter line). HT-1080 IDH1 knockdown viability, ATP luminescence, 48 h. Potency, µM (top dose mostly 46.1 µM), without a hit: at the highest dose activity, negative = toxicity, most hits filed as cytotoxic. actives 2% (n = 360,000);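 also: potency is read from the fitted curve at half-maximal effect; 0% = DMSO wells and -100% = cell-free medium wells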
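HT-1080-IDH1KD cells (IDH1 knocked down), 750/well in RPMI with 5% FBS, treated with compound 48 h at 37 degrees C. Viability by CellTiter-Glo luminescence, normalised to DMSO and no-cell wells; concentration-response curves classed.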
TDP1 cell CPT: growth inhibition of DT40 Tdp1-/-;hTDP1 cells with camptothecin (screen for TDP1 inhibitors); Potency, µM (doses to about 46.2 µM), without a hit: at the highest dose activity change, negative = growth inhibition, hits mostly inhibitors; actives 12% (n = 420,000); chicken DT40 Tdp1-/-;hTDP1 cells + 20 nM CPT, ATP luminescence, 48 h; also: potency is read from the fitted curve at half-maximal effect; nearly all actives have a fitted effect of over 55% in size
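Chicken DT40 Tdp1-/- cells stably complemented with human TDP1 were seeded at 400 cells/well in medium containing 20 nM camptothecin, exposed to pin-transferred compounds, and grown at 37 °C for at least 48 hr. Viability was read as ATP luminescence.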
HT1080-NT tox: kills 2HG-producing HT-1080-NT fibrosarcoma cells; HT-1080-NT fibrosarcoma viability, CellTiter-Glo ATP luminescence, 48 h; Potency, µM (highest dose often 46.1 µM), for the others: top-dose activity, negative = less viability, hits mostly cytotoxic; actives 1.6% (n = 360,000);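 also: NT is the 2HG producing partner of a matched IDH1 knockdown line; potency is read from the fitted curve at half-maximal effect; 0% = DMSO-treated cells and -100% = media-only wells without cells; nearly all actives have a fitted effect of over 55% in size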
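Viability by CellTiter-Glo luminescence after 48 h compound exposure at 37C of HT-1080-NT cells (750/well, RPMI, 5% FBS). % activity scaled between DMSO wells and medium-only wells, then curve-fitted and categorized by curve class.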
TDP1 cell noCPT: qHTS for Inhibitors of human tyrosyl-DNA phosphodiesterase 1 (TDP1): qHTS in cells in absence of CPT; DT40 Tdp1-/- hTDP1 cells, no CPT, ATP luminescence, 48 h; Potency, µM (titrated, usually from 46.2 µM), without a hit: at the top dose activity change, negative = growth inhibition, actives largely listed as inhibitors; actives 15% (n = 420,000); AID 686978, 2013; also: potency is read from the fitted curve at half-maximal effect; nearly all actives have a fitted effect of over 55% in size
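Luminescent ATP content (CellTiter-Glo) served as the growth readout. Knockout chicken DT40 cells expressing human TDP1 were exposed to compounds without camptothecin for a minimum 48 hr at 37 °C.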
ELG1 repair inh: blocks ELG1-dependent DNA repair in HEK293T cells; HEK293T ELG1-luciferase reporter, luminescence, 16 h; DNA damage induced by 5-fluorouridine; Potency, µM (top dose mostly 46.1 µM), for inactives: at the highest dose activity change, negative = inhibition, hits mostly inhibitors; actives 2.3% (n = 330,000); AID 504467; also: potency is read from the fitted curve at half-maximal effect; nearly all actives have a fitted effect of over 55% in size
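Reporter activity after DNA damage by 5-fluorouridine is monitored. Compound-treated cells incubate 16 hr at 37 °C, then ONE-Glo is added for 30 min before luminescence reading.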
IL1B secr inh: inflammasome signaling inhibition, IL-1 beta readout; AID 743279; actives 4.7% (n = 360,000); activity change, % at 57.5 µM; THP-1 LPS/ATP IL-1B secretion, AlphaLISA, 16 h; stronger effect = lower value; in the data active = activity change below about -50%; inconclusive = mostly about -30% to -49%
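Secreted IL-1B measured by AlphaLISA bead assay after 16 h compound exposure of THP-1 cells; compounds (final up to 57.5 uM) added 1 h before LPS (250 ng/mL) and ATP (1.25 mM) stimulation; lower signal means less secretion.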
* hit, by the source's call; [ ] = remark or other dose. A selection: hits, their analogues and other compounds. The true share with any hit is near 19%. Unless noted, calls follow the shape of the dose curve; as a rule, active = well fitted curve in the direction sought with a large enough effect; inconclusive = small, poorly fitted or top-dose-only effect, or another doubt; inactive = no such curve, though single readings can be large; an effect the other way counts as inactive or inconclusive. Unless noted, % is scaled to controls: 0 for no effect and ±100 for the full control effect.

Screening COc1ccc(NS(=O)(=O)c2cccc(C(=O)NCC(c3ccco3)N3CCCC3)c2)cc1 (stereo not given) returned HT1080 IDH1KD tx -15%, TDP1 cell CPT -9%, HT1080-NT tox -23%, TDP1 cell noCPT -27%, ELG1 repair inh 2% and IL1B secr inh 17.
CCn1c(SCC(=O)c2cccs2)nnc1-c1cccs1 was read as HT1080 IDH1KD tx -5%, TDP1 cell CPT -24%, HT1080-NT tox 2%, TDP1 cell noCPT -18%, ELG1 repair inh inconclusive and IL1B secr inh 40.
For c1ccc(-c2nnc(-c3ccncc3)nc2-c2ccccc2)cc1 the results were HT1080 IDH1KD tx 0%, TDP1 cell CPT 4%, HT1080-NT tox -8%, TDP1 cell noCPT -2%, ELG1 repair inh -28% and IL1B secr inh 0.
Screening Cc1cc(SCC#N)n2nc(C)c(-c3ccc(Cl)cc3)c2n1 returned HT1080 IDH1KD tx 8.9µM*, TDP1 cell CPT -9%, HT1080-NT tox inconclusive, TDP1 cell noCPT -16%, ELG1 repair inh 5% and IL1B secr inh -2.
COc1ccccc1N1CCN(c2nc(CNC(=O)C3CCOC(C)(C)C3)nc3ccccc23)CC1 (stereo not given) was read as TDP1 cell CPT inconclusive and TDP1 cell noCPT 16µM*.
For CC(=O)NCc1ccc(S(=O)(=O)N2CCCN(C)CC2)cc1 the results were HT1080 IDH1KD tx inconclusive, TDP1 cell CPT inconclusive, HT1080-NT tox 27%, TDP1 cell noCPT 23µM*, ELG1 repair inh 6% and IL1B secr inh 8.
`CCOC(=O)N1CCC(Nc2c(N3CCN(c4cccc(C(F)(F)F)c4)CC3)c(=O)c2=O)CC1` gave HT1080 IDH1KD tx 5%, TDP1 cell CPT 23µM*, HT1080-NT tox 3%, TDP1 cell noCPT inconclusive, ELG1 repair inh 18µM* and IL1B secr inh -21.
For CC(C)c1nc2sc3c(=S)nc[nH]c3c2c2c1CCC2 the results were HT1080 IDH1KD tx 0%, TDP1 cell CPT inconclusive, HT1080-NT tox -2%, TDP1 cell noCPT 23µM*, ELG1 repair inh -1% and IL1B secr inh 41.
`COc1cc(NC(=O)c2nccnc2N)cc(C(=O)Nc2cccc(C(F)(F)F)c2)c1` gave HT1080 IDH1KD tx inconclusive, TDP1 cell CPT inconclusive, HT1080-NT tox inconclusive, TDP1 cell noCPT inconclusive, ELG1 repair inh 0% and IL1B secr inh 58.
Screening Cc1c(N(C)S(=O)(=O)c2cccc(C(=O)NC(C)C)c2)c(=O)n(-c2ccccc2)n1C returned HT1080 IDH1KD tx 27%, TDP1 cell CPT -20%, HT1080-NT tox 20%, TDP1 cell noCPT -12%, ELG1 repair inh 5% and IL1B secr inh 14.
`N=c1oc2ccccc2cc1C(=O)NC1CCCCCC1` gave HT1080 IDH1KD tx 6%, TDP1 cell CPT -29%, HT1080-NT tox -2%, TDP1 cell noCPT -18%, ELG1 repair inh inconclusive and IL1B secr inh 0.
For COC(=O)C1=C(C)N(C(C)C)C(=O)C1(NC(C)=O)C(F)(F)F (stereo not given) the results were HT1080 IDH1KD tx -4%, TDP1 cell CPT 4%, HT1080-NT tox 22%, TDP1 cell noCPT 0%, ELG1 repair inh 7% and IL1B secr inh 0.
COc1ccccc1N1CCN(c2ncnc3c2c(-c2ccccc2)cn3-c2cccc(C)c2)CC1 was read as TDP1 cell CPT 18µM* and TDP1 cell noCPT inconclusive.
`CCn1c(/C=C/c2ccccc2[N+](=O)[O-])nc2ccccc2c1=O` gave HT1080 IDH1KD tx -6%, TDP1 cell CPT inconclusive, HT1080-NT tox -12%, TDP1 cell noCPT inconclusive, ELG1 repair inh inconclusive and IL1B secr inh 14.
For CN1CCN(c2nc(-c3ccc(C(C)(C)C)cc3)nc3ccccc23)CC1 the results were HT1080 IDH1KD tx -15%, TDP1 cell CPT inconclusive, HT1080-NT tox -15%, TDP1 cell noCPT 21µM*, ELG1 repair inh inconclusive and IL1B secr inh -16.
CCOc1cc(/C=C2\SC(=S)N(N3CCOCC3)C2=O)ccc1O was read as HT1080 IDH1KD tx 7%, TDP1 cell CPT -3%, HT1080-NT tox 3%, TDP1 cell noCPT -21%, ELG1 repair inh -3% and IL1B secr inh 4.
Screening COCCCNCCCCOc1ccc(Br)cc1C returned HT1080 IDH1KD tx inconclusive, TDP1 cell CPT inconclusive, HT1080-NT tox inconclusive, TDP1 cell noCPT 23µM*, ELG1 repair inh 9% and IL1B secr inh -56*.
Screening O=S(=O)(NCCc1csc2nc(-c3ccccc3)nn12)c1ccc(Cl)s1 returned TDP1 cell CPT -22% and TDP1 cell noCPT inconclusive.
CC(=O)Nc1ccc(S(=O)(=O)Oc2ccc(N3C(=O)C4CCCCC4C3=O)cc2)cc1 (stereo not given) was read as HT1080 IDH1KD tx -12%, TDP1 cell CPT 16µM*, HT1080-NT tox -17%, TDP1 cell noCPT 18µM*, ELG1 repair inh 5% and IL1B secr inh 26.
For COc1ccc(C(=O)Nc2ncnc3nc[nH]c23)cc1 the results were TDP1 cell CPT -5% and TDP1 cell noCPT -8%.
For COc1ccc(N2CCN(C(CNS(=O)(=O)c3ccc(OC)c(C)c3)c3ccco3)CC2)cc1 (stereo not given) the results were TDP1 cell CPT inconclusive and TDP1 cell noCPT 23µM*.
For Nc1ncc(-c2nnnn2-c2ccc(Cl)cc2)c(-c2ccc(Cl)cc2)n1 the results were HT1080 IDH1KD tx 7.3µM*, TDP1 cell CPT 4.6µM*, HT1080-NT tox 6.5µM*, TDP1 cell noCPT 5.8µM*, ELG1 repair inh -21% and IL1B secr inh 40.

Bioassay records: PubChem BioAssay, National Center for Advancing Translational Sciences (NCATS)
